The panel holds about 83,000 compounds, 20% with a hit somewhere; the sample as a whole holds those more often.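 Note: values are percent growth. 100 is the growth of untreated cells, values between 100 and 0 indicate rising inhibition; between -100 and 0 indicates cell death.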 Calls of active or inactive are those of the source. How the source made its calls: active means growth percent below 10; inactive means the rest.
tested on: RXF 393 renal; assay: NCI-60 one-dose screen, 48 h (100 = growth as untreated, 0 = no growth, -100 = all killed); details: 10 µM unless noted

Question: For OCCn1cc(-c2nc3ccc4[nH]ncc4c3c3c2CCCC3)cn1, which growth is on record?
Answer: -12.6% (active)

Question: Which growth does the source give for Cn1cc(-c2cc(N)n3nc(-c4c[nH]c5ccc(F)cc45)cc3n2)c2cccnc21 here?
Answer: -81.2% (active)

Question: With COc1ccc2c(c1)N=c1c-2cc2c(O)[nH]c(=S)n2c1=O as the molecule, how does the growth read?
Answer: 11.4% (inactive)

Question: Which growth does the source give for O=C(NN1C(=O)/C(=C/C=C/c2ccc([N+](=O)[O-])o2)SC1=S)c1ccncc1 here?
Answer: -93.6% (active)

Question: How did the growth turn out when Cn1cc(-c2cc(N)n3nc(-c4c[nH]c5ccccc45)cc3n2)c2cc(Br)ccc21 was run?
Answer: -80.6% (active)

Question: How did the growth turn out when Cn1cc(-c2cc(N)n3nc(-c4c[nH]c5ccccc45)cc3n2)c2ccccc21 was run?
Answer: -72.5% (active)

Question: For O=C1c2cccc3c(N4CCN(c5ccccc5)CC4)ccc(c23)C(=O)N1c1cccc(-c2nn(-c3ccccc3)cc2-c2nc3ccccc3s2)c1, which growth is on record?
Answer: 106% (inactive)

Question: Which growth does the source give for O=C(c1ccc(O)cc1)C1[C@H](c2ccccc2Br)[C@@H](c2ccccc2)NC12C(=O)Nc1ccccc12 (some centres not stated) here?
Answer: 20.8% (inactive)

Question: With COc1ccc(-c2cc(C(=O)N=Nc3c(O)[nH]c4ccc(Cl)cc34)c3ccccc3n2)cc1 as the molecule, how does the growth read?
Answer: 133% (inactive)

Question: CC(C)(C)OC(=O)N1CCC2(CC1)Oc1ccccc1[C@H]1CC(c3ccc(Br)cc3)=NN12 was tested. Which growth did it give?
Answer: 86.2% (inactive)

Question: Cc1cc(C(NC(=O)CCCCCNc2cccc3c2C(=O)N(C2CCC(=O)CC2=O)C3=O)c2cccc(N(C)C)c2)c(O)c2ncccc12 (configuration not stated) was tested. Which growth did it give?
Answer: 32.1% (inactive)

Question: How did the growth turn out when O=C(c1ccc(O)cc1)C1[C@H](c2ccc(Cl)cc2)[C@@H](c2ccccc2)NC12C(=O)Nc1ccc(Br)cc12 (some centres not stated) was run?
Answer: -85.9% (active)
